Test results: ChEMBL document CHEMBL3988442, “University of Dundee, Small-Polar-MMV Screening Library” (2021)
The campaign covered roughly 67,000 compounds. About 300 (0.45%) showed an effect of 50% or more. The entries come from a sample that favours strong results as a whole.

Target: Polyketide synthase Pks13 (Mycobacterium tuberculosis (strain ATCC 25618 / H37Rv)) (UniProt I6X8D2)
Test: Mycobacterium tuberculosis Polyketide synthase 13 Thioesterase (PKS13)
Type: functional
Set-up: scale not given: in the data most compounds retested in dose-response had high values
Conditions: 30 µM

Sequence of Polyketide synthase Pks13 (Mycobacterium tuberculosis (strain ATCC 25618 / H37Rv)) (I6X8D2 whole entry): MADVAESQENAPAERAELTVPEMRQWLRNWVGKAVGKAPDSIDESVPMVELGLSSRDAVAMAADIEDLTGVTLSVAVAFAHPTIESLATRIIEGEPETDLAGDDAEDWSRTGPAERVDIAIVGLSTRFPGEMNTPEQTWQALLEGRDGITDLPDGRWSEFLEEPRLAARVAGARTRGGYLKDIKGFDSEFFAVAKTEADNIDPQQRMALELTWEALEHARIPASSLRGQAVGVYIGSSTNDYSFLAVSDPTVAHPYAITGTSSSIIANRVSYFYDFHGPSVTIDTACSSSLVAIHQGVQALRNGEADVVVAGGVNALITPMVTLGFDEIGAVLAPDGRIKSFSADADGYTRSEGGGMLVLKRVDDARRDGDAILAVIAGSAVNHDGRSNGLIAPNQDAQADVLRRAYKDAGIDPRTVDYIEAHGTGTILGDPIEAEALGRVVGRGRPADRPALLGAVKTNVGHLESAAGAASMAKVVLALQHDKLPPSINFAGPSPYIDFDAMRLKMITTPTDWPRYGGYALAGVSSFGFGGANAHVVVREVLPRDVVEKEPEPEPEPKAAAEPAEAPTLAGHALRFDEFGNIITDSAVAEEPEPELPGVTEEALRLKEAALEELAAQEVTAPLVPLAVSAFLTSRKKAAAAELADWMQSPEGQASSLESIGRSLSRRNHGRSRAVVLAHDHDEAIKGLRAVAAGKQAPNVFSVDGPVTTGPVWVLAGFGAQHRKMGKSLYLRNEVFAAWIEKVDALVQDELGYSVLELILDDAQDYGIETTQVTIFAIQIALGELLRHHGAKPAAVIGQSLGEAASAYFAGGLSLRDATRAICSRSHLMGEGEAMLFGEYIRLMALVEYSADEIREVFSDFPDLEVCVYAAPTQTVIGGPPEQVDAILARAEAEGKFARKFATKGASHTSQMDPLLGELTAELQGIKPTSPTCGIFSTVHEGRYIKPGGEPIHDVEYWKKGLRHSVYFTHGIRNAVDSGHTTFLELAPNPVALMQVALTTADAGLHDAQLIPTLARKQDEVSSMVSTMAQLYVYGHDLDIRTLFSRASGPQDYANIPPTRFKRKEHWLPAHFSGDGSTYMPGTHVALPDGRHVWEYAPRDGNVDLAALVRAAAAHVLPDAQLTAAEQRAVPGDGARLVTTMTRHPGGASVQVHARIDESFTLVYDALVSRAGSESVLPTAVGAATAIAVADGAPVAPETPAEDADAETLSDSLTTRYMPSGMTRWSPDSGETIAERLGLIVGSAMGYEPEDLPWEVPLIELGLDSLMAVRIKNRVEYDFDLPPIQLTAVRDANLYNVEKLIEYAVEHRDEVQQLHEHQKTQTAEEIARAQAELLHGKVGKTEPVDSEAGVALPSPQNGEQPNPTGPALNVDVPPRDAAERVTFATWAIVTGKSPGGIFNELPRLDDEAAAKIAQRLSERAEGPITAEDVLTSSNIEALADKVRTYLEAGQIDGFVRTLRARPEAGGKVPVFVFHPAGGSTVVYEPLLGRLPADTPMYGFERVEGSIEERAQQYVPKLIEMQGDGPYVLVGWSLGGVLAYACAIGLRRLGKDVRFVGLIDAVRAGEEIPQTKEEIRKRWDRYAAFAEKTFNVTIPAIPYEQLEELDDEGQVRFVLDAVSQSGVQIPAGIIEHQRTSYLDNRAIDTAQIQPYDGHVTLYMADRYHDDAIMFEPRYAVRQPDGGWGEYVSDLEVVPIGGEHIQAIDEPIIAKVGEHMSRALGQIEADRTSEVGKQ

Point of comparison: O=C1OCCN1CC(=O)N1C[C@H]2CC[C@@H]1CN(C(=O)c1ccccn1)C2, Percent Effect -14.6%. Against it:
- Cn1c(NCCC(=O)N2CCCC2)c(C#N)c(=O)n(C)c1=O — higher, 1.71%
- Cn1c(NCC(=O)N2CCCC2)c(C#N)c(=O)n(C)c1=O — higher, 51.5%
- Cn1c(NCC(=O)N2CCCCC2)c(C#N)c(=O)n(C)c1=O — higher, -9.87%
- Cn1cc(N2C(=O)CC[C@@H]3[C@H]2CCN3Cc2cccc(C#N)c2)cn1 — higher, -11.3%
- O=c1[nH]c2cc3c(cc2cc1CN1CCCC1c1ccccn1)OCO3 (centres undefined) — higher, 78.6%
- O=c1[nH]c2cc3c(cc2cc1CN1CCCC1c1ccccn1)CCC3 (centres undefined) — lower, -17.3%
- CCOc1ccc2[nH]c(=O)c(CN3CCCC3c3ccccn3)cc2c1 (centres undefined) — lower, -32.9%
- O=C(c1ccoc1)N1CC[C@@H]2O[C@@H](COCc3ccncc3)CC[C@@H]21 — higher, -10.6%
- O=C(C[C@H]1[C@H]2CN(c3ncccn3)C[C@@H]12)Nc1cccnc1 — higher, -4.86%
- CC(C)CN1CC[C@@H]2[C@@H]1CCN2C(=O)N(C)C — lower, -18.3%
- CCc1noc(Cn2c(=O)c3c(C(F)(F)F)cc(C)nc3n2C)n1 — higher, 64.5%
- Cc1cc(Cn2c(=O)c3c(C(F)(F)F)cc(C)nc3n2C)on1 — higher, 3.92%
- CCc1nc(Cn2c(=O)c3c(C(F)(F)F)cc(C)nc3n2C)no1 — higher, 9.67%
- CO[C@H]1CC[C@H]2[C@H]1OCCN2C(=O)c1ccc(C)nc1 — lower, -32.1%
- Cc1ccc(N2CC[C@H]3OCC[C@@]3(C(=O)NCC3CC3)C2)nn1 — lower, -16.8%
- CC(C)CN1CCN(Cc2nc3c(s2)CCCC3)[C@H]2CS(=O)(=O)C[C@H]21 — higher, 3.91%
- CCN1CCN(C(=O)c2cnc3c(cnn3C3CCCC3)c2)CC1 — higher, 2.83%
- CN1CCN(C(=O)c2cnc3c(cnn3C3CCCC3)c2)CC1 — lower, -58.3%
- O=C(c1cnc2c(cnn2C2CCCC2)c1)N1CCN(CCO)CC1 — higher, 90.8%
- Cc1cc(CN2CC[C@@H]3O[C@@H](c4nnc(C)o4)C[C@H]3C2)no1 — higher, -7.21%
- CNC(=O)c1cc2c(nc1NC(C)C)CCNCC2 — higher, 73.6%
- CCS(=O)(=O)N1CCc2cc(C(=O)N(C)C)c(NCC3CC3)nc2CC1 — lower, -30.5%
- Cc1nc2c(cc1C(=O)O)CCN(CC1CC1)CC2 — lower, -19.8%
- CC(C)Nc1nc2c(cc1C(=O)NCC1CC1)CCN(S(C)(=O)=O)CC2 — higher, 85.6%
- CC(C)Nc1nc2c(cc1C(=O)NCC1CC1)CCN(C)CC2 — higher, 90.8%
- CNC(=O)c1cc2c(nc1N(C)C)CCN(C)CC2 — lower, -20.6%
- CC(C)NC(=O)c1cc2c(nc1N(C)C)CCN(S(=O)(=O)C1CC1)CC2 — higher, 33.7%
- CC(C)Nc1nc2c(cc1C(=O)N(C)C)CCNCC2 — higher, 0.822%
- CC(C)CCN1CCc2cc(C(=O)N(C)C)c(NCC3CC3)nc2CC1 — higher, -8.68%
- CN(C)C(=O)c1cc2c(nc1NCC1CC1)CCN(CC1CC1)CC2 — higher, -12.7%
- CC(C)Nc1nc2c(cc1C(=O)NCC1CC1)CCN(CC1CC1)CC2 — higher, 69.4%
- CN1CCc2cc(C(=O)N(C)C)c(NCC3CC3)nc2CC1 — higher, -5.51%
- CCS(=O)(=O)N1CC[C@H]2O[C@H](c3nnc(C)o3)CC[C@H]21 — higher, -8.23%
- CN1CC[C@H]2CN(C(=O)c3csc(Cc4ccccc4)n3)C[C@H]21 — lower, -37.9%
- O=C1O[C@@H]2CN(C3CCOCC3)C[C@@H]2N1CCCc1ccc(F)cc1 — higher, 1.75%
- CC(C)CN1CCS(=O)(=O)[C@@H]2CCN(S(=O)(=O)N(C)C)CC[C@@H]21 — lower, -30.1%
- CCN1CCc2cc(C(=O)N(C)C)c(NCC3CC3)nc2CC1 — higher, -12.5%
- CNC(=O)c1cc2c(nc1NC(C)C)CCN(C(=O)NC(C)C)CC2 — higher, 29.7%
- CNC(=O)N1CCc2cc(C(=O)NCC3CC3)c(NC(C)C)nc2CC1 — higher, 51.5%
- CNC(=O)N1CCc2cc(C(=O)N(C)C)c(NCC3CC3)nc2CC1 — higher, 4.02%
- COCCN1CCc2cc(C(=O)NC(C)C)c(NCC3CC3)nc2CC1 — higher, 45.7%
- CC(C)Nc1nc2c(cc1C(=O)NCC1CC1)CCNCC2 — higher, 51.7%
- COCCN1CCc2cc(C(=O)NCC3CC3)c(NC(C)C)nc2CC1 — higher, 68.2%
- COCCN1CCc2cc(C(=O)N(C)C)c(NC(C)C)nc2CC1 — higher, -2.98%
- Cc1noc([C@@H]2CC[C@@H]3[C@@H](CCN3S(=O)(=O)c3cccnc3)O2)n1 — higher, 4.22%
- Cc1ccc(N2CC[C@@H]3CN(Cc4cc[nH]n4)C[C@@H]3C2)nn1 — higher, 3.96%
- CCN1CCN(S(=O)(=O)N2CCCC2)[C@H]2CS(=O)(=O)C[C@H]21 — lower, -23.5%
- CC(=O)N1CC[C@H]2N(C)CC[C@@]2(C(=O)Nc2cccnc2)CC1 — higher, -11.6%
- O=C(c1ccco1)N1C[C@H]2CN(Cc3cccc(F)c3)C(=O)[C@H]2C1 — higher, -4.13%
- c1ccc2c(c1)C(NC1CCCC1)CC21CCNCC1 (centres undefined) — higher, -6.43%
- CNC(=O)N1C[C@H]2CC[C@@]3(N=C(c4ccccc4)NC3=O)[C@H]2C1 — lower, -17.2%
- CCOC(=O)[C@@H]1[C@@H](c2ccccc2)CN2CCN(S(C)(=O)=O)C[C@H]12 — higher, -1.54%
- c1coc(CN2C[C@@H]3OCCN(CCN4CCCC4)[C@@H]3C2)c1 — lower, -17.4%
- CCc1nnc(Nc2cccc(C3CCN(C(=O)CNC)CC3)n2)s1 — lower, -24.5%
- CCc1nnc(Nc2cccc(C3CCN(C(=O)CO)CC3)n2)s1 — higher, 4.46%
- CCc1nnc(Nc2cccc(C3CCN(C(C)=O)CC3)n2)s1 — higher, 86.9%
- CC(=O)N1CCO[C@@H]2CN(C(=O)NCc3ccccc3)CC[C@@H]2C1 — lower, -30.5%
- Cc1ccc(N2CC[C@H]3O[C@H](C(=O)NCc4ccco4)CC[C@H]32)nn1 — higher, -3.57%
- Cc1ccc(N2CC[C@H]3OCC[C@@]3(C(=O)N3CCCO3)C2)nn1 — lower, -34%
- COc1ccc(CN2C[C@@H]3OCC(=O)N(Cc4nccn4C)[C@@H]3C2)cc1 — lower, -29.9%
- O=C1CNc2ncnc(N3CCN(Cc4ccccc4)CC3)c2N1 — higher, -2.51%
- O=C1CNc2ncnc(N3CCN(Cc4ccccc4F)CC3)c2N1 — higher, 84.6%
- Cc1ccccc1CN1CCN(c2ncnc3c2NC(=O)CN3)CC1 — higher, -5.54%
- Cc1noc(C)c1CN1CC[C@H]2C[C@@H](c3ccncn3)O[C@@H]2C1 — lower, -34.7%
- Cc1nc2cc(C3CCCCN3C(=O)C3CC3)nn2c(O)c1C (centres undefined) — higher, 9.02%
- CC(=O)N1N=C(c2ccco2)OC1C(=O)NCCc1ccc(O)cc1 (centres undefined) — higher, 8.81%
- CC(=O)N1N=C(c2ccco2)OC1C(=O)N(CC(C)C)CC(C)C (centres undefined) — higher, -6.84%
- CC(=O)N1N=C(c2ccco2)OC1C(=O)NCC(C)C (centres undefined) — higher, 52.5%
